DRD3 agonist – D3 dopamine receptor (human) agonism | D3R DiscoveRx beta-arrestin cells, luminescence, 90 min | max activation, % | AID 652048 | hit rate 0.58% among 410,000 | P35462; in the data active = max activation above about 30%; note: 0% is about no effect
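Cells at 1500/well, incubated overnight, then treated with pinned compounds (dopamine as control) for 90 min at 37 degrees C. DiscoveRx reagent added for 30 - 60 minutes at room temperature; luminescence read.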
D3 antag – antagonists of human D3 dopamine receptor | P35462 | hit rate 2.5% among 360,000 | max response, negative = inhibition, % | D3R cells, DiscoveRx beta-arrestin luminescence, antagonist mode; hits give low values; in the data active = max response below about -50%; inconclusive = no clear call, values can overlap the other calls; note: % is set by controls: 0 for no effect and ±100 for the full control effect
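Cells expressing the human receptor were seeded at 1500 cells/well, incubated overnight at 37 degrees C in 5% CO2, then exposed to library compounds with dopamine controls for 90 minutes at 37 degrees C before luminescent detection.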
D1 agonist – human D1 receptor agonism; hit rate 1% among 360,000; P21728; HEK293 T-REx D1 cells, calcium flux, agonist mode; activation, % at 2 µM; AID 504660; in the data active = activation above about 30%; note: 0% is about no effect
Target sequence (P21728 whole entry, looked up): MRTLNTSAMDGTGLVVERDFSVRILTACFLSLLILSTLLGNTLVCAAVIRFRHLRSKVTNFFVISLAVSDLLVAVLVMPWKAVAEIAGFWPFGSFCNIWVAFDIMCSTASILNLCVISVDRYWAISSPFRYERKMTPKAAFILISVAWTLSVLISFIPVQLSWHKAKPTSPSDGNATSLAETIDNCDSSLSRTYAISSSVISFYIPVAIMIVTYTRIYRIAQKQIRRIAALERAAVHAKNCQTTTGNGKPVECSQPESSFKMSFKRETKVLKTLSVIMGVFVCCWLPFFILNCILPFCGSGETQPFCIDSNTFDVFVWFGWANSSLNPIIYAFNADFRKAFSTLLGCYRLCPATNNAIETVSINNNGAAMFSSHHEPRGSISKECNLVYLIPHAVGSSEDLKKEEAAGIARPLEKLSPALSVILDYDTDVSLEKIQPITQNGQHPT
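Tetracycline-induced HEK293 TREx D1 cells, force-coupled to calcium signalling, were dye-loaded with a no-wash calcium kit. Compound was pin-added after a 10 s baseline. Fluorescence was read kinetically at 1 cycle/s for 180 s, with calcium rises flagged as agonism.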
D1 antagonist – antagonists of human D1 dopamine receptor; P21728; HEK293 TREx D1 cells, calcium flux, dopamine EC80; hits give low values; activity change, negative = inhibition, % at 10 µM; hit rate 3.2% among 360,000; AID 504652; in the data active = activity change below about -30%; note: % is set by controls: 0 for no effect and ±100 for the full control effect
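Tetracycline-induced HEK293 Trex D1 cells, force-coupled to calcium, dye-loaded; compounds added and read 180 s, then EC80 dopamine added and calcium flux tracked kinetically another 180 s.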
D1 PAM – enhances dopamine response at the human D1 receptor. potentiation, % at 10 µM. hit rate 0.036% among 360,000. HEK293 TREx D1 cells, calcium flux, dopamine EC20 potentiation. P21728; in the data active = potentiation above about 30%; note: 0% is about no effect
* = called active by the depositor; u = inconclusive; x = not tested or not shown. The list is not random: actives were taken first. Their share in the collection is about 6%.

SMILES	DRD3 agonist	D3 antag	D1 agonist	D1 antagonist	D1 PAM
Cc1nc([N+](=O)[O-])c(Br)n1Cc1ccc(Cl)c(Cl)c1	-15	-76*	8	-5	-6
CCN(CC)CCN1C(=O)C(=O)/C(=C(/O)c2ccc(S(=O)(=O)N3CCOCC3)cc2)C1c1ccc(C(C)C)cc1 (stereo unspecified)	-20	-24	3	-9	-7
CC(C)(C)c1ccccc1OCCCCCNCCO	-25	-86*	33*	18	-6
O=C(NCCCNC1CCCCC1)c1ccc(/C=N/O)nc1	-24	-60*	2	13	0
O=C(COC(=O)/C=C/c1cccc(F)c1)Nc1ccccc1-c1ccccc1	1	17	21	-8	-5
Fc1ccc(-c2n[nH]c(=S)n2-c2ccc3c(c2)OCCO3)cc1	-1	-5	2	14	-2
Cc1ccc(C)c(N2CCN(C(=O)c3cn(CC(C)C)c(=O)c4c3c3ccccc3n4C)CC2)c1	4	x	1	3	2
N=C1SC(c2ccccc2)C(=O)N1c1ncc(Cc2ccccc2Cl)s1 (stereo unspecified)	-4	u	1	-43*	-6
Cc1nn(C)c(Oc2cccc(Cl)c2)c1C(=O)Nc1ccc(F)cc1F	0	-8	-3	-11	0
COC(=O)C1=C(c2ccccc2)c2ccccc2S(=O)(=O)N1CC(=O)Nc1cccc(C(C)=O)c1	-6	x	2	-27	-1
CCOc1ccc(C2=NNC(c3cccs3)=Nc3ccc(OC)cc32)cc1	-4	-11	1	-38*	-5
Clc1ccc(CNc2cc(-c3ccccc3)nc3nncn23)cc1	2	x	4	17	-2
CCCCCCCc1nn2c(=O)cc(O)nc2s1	7	18	1	15	-1
C=CCc1ccc(OCCCNCc2ccccc2)c(OC)c1	-21	-79*	6	-13	-10
Cc1cc(Oc2ccccc2)nc(SCC(N)=O)n1	-5	-78*	1	15	-4
O=C(c1ccc(-c2ccccc2)cc1)C1CCCN(Cc2ccncc2)C1 (stereo unspecified)	-9	-8	2	32	5
O=C(c1ccc2c(c1)N(Cc1ccc(F)cc1)C(=O)c1ccccc1S2(=O)=O)N1CCCC1	-15	x	0	-2	-1
OCc1cc(Br)ccc1OCc1nc2ccccc2s1	-1	6	9	-1	-12
CCN1CCCC(NC(=O)c2cc([N+](=O)[O-])ccc2OC)C1 (stereo unspecified)	-26	-60*	5	3	6
Cc1cc(C)cc(OCC(=O)N(Cc2cccs2)c2ccc(Cl)cc2)c1	3	x	33*	10	1
Cc1nn(-c2cc(N3CCCCC3)ccc2[N+](=O)[O-])c(=O)c2ccccc12	-19	u	5	-13	-9
c1ccc(N2CCN(Cc3nc4ccccc4[nH]3)CC2)nc1	0	3	-1	-9	0
CCC(C(=O)OCC(=O)NC(=O)c1ccccc1)c1ccccc1 (stereo unspecified)	-3	-21	70*	-10	-5
C=CCn1cccc(/C=C/C(=O)c2ccc(C(C)(C)C)cc2)c1=S	-6	-60*	2	12	-6
CCCCN(CC)C(=O)c1ccc2c(c1)NC(=O)c1ccccc1S2	6	x	3	-45*	0
SMILES	DRD3 agonist	D3 antag	D1 agonist	D1 antagonist	D1 PAM
Cc1cc(C)c(NC(=O)CSc2ccnc(=O)[nH]2)c(C)c1	-13	x	1	x	-2
CC1CCc2sc(C(=O)NCC(C)(C)N3CCOCC3)cc2C1 (stereo unspecified)	-11	8	3	-68*	-2
COCCCNC(=S)N(Cc1ccccc1)Cc1nc2ccccc2c(=O)[nH]1	5	21	1	14	-7
COc1ccccc1C(=O)Nc1ccc(-c2cc(C(F)(F)F)nn2-c2ccccc2)cc1	-9	x	0	3	-3
COc1ccc(-c2noc(N3CCC(C(=O)N4CCN(c5ccccc5OC)CC4)CC3)n2)cc1	7	x	8	-56*	-4
CC(C)c1cc(N2CCN(C(=O)c3ccco3)CC2)n2c(nc3ccccc32)c1C#N	-3	8	0	-33*	-3
CC(C)NC(=S)N/N=C/c1cc(Br)ccc1O	3	-22	15	-58*	-9
O=S(=O)(Nc1cc(Sc2ncn[nH]2)c(O)c2ccccc12)c1ccccc1	-5	-100*	2	9	2
NC(N)=NN=C1CCC(c2ccccc2)CC1 (stereo unspecified)	-9	-20	2	7	37*
COc1ccc(C(=O)C(C)[n+]2ccc(C)c3ccccc32)cc1[N+](=O)[O-] (stereo unspecified)	-9	-19	52*	-25	-7
CCCCN(C)CC(O)Cn1cc(/C=C/C(=O)c2ccc(C)cc2)c2ccccc21 (stereo unspecified)	1	-3	33*	-18	-5
Cc1ccccc1NS(=O)(=O)c1ccc(C(=O)NCc2ccccc2CN2CCCC2)cc1	-7	-13	x	x	x
CCC1=Nc2cc(C(=O)NC3CCC(C)CC3)ccc2Sc2ccc(C)cc21 (stereo unspecified)	-14	x	1	-15	-2
Cc1cc(CSc2nc(C)cc(=O)[nH]2)c2ncccc2c1	31*	13	3	-27	-8
COc1cccc(-c2nnc3sc(CN4CCCCC4)cn23)c1	-21	x	1	13	-4
CCc1ccccc1NC(=O)CN(C)S(=O)(=O)c1cccc2nsnc12	-10	x	-2	-19	7
O=C(Nc1ccncc1)C1CCN(S(=O)(=O)c2cccc(C(F)(F)F)c2)CC1	1	13	8	-44*	x
N#Cc1ccc(C23CC4(C2)[C@H](CN(CC2CCCCC2)[C@@H]4c2ccccc2)C3c2ccc(Cl)nc2)cc1 (stereo partly specified)	17	-72*	1	-8	0
COc1ccc(S(=O)(=O)c2nnn(-c3ccc(C(C)C)cc3)c2C)cc1	5	x	9	-16	-4
Cc1ccc(NC(=O)c2cc([N+](=O)[O-])ccc2N2CCOCC2)cc1C	1	u	1	-30*	-2
CN1CCC(OC(c2ccccc2)c2ccccc2)CC1	-1	0	24	-37*	-5
CCOC(=O)C1=C(COC(=O)C2CC(=O)N(c3ccccc3CC)C2)NC(=O)NC1C (stereo unspecified)	-2	10	x	x	x
CCCCN(CC)CCCn1cnc2c([nH]c3ccc(Cl)cc32)c1=O	11	x	9	-3	-2
CCOC(=O)Cc1csc(NC(=O)c2sc3nc4c(C)cc(C)cc4cc3c2N)n1	1	-25	85*	2	-3
Oc1ccc(NCc2ccccc2OCc2ccc(Cl)cc2)cc1	-1	x	0	-3	-3
COc1ccc(CCNC(=O)c2cc(Nc3ccccc3)nc3ccccc23)cc1OC	-12	x	6	-24	-6

From PubChem
